From the supplement of paper PMC4237247

What follows are molecules tested on HeLa (assay: percent cells in G2/M phase; higher = more G2/M arrest). Settings: 10 µM; 20 h; hit class: G1-phase inhibitor.
Description: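 HTS of 79,827 drug-like compounds at 10 uM. HeLa cells in 384-well plates were treated for 20 h, fixed, stained with Vybrant DyeCycle Green and scanned on an Acumen eX3 cytometer to give per-well cell cycle profiles (% cells in each phase). The plate Z' was 0.51. Only hits are listed: G1 hits >4 SD and S hits >5 SD from the mean.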

`CNc1ccc2oc(C[C@H]3O[C@@]4(CC[C@H]3C)O[C@H]([C@H](C)C(=O)c3ccc[nH]3)[C@H](C)C[C@H]4C)nc2c1C(=O)O` was tested. Which “percent cells in G2/M phase” value did it give?
The value was 5.98%.

`C/C=C(/C)C(=O)O[C@H]1C(C)=C2[C@H]([C@@H]1OC(=O)CCCCCCC)[C@@](C)(OC(C)=O)C[C@H](OC(=O)CCC)[C@@]1(O)[C@H]2OC(=O)[C@@]1(C)O` was tested. Which “percent cells in G2/M phase” value did it give?
The value was 9.52%.

With `O=[N+]([O-])c1ccc(NCCO)c2ncccc12` as the molecule, how does the “percent cells in G2/M phase” value read?
Its value is 23.7%.

For `C[C@@]12C(=O)OC(=O)[C@]1(C)[C@H]1CC[C@@H]2O1`, which “percent cells in G2/M phase” value is on record?
The value was 12%.

With `C[C@@H]1C[C@@H]([C@H](O)CC2CC(=O)NC(=O)C2)C(=O)[C@@H](C)C1` [Cycloheximide] as the molecule, how does the “percent cells in G2/M phase” value read?
Its value is 11.8%.

`C[C@@H]1O[C@@H](O[C@H]2C[C@@H](O)[C@]3(CO)[C@H]4[C@H](O)C[C@]5(C)[C@@H](C6=CC(=O)OC6)CC[C@]5(O)[C@@H]4CC[C@]3(O)C2)[C@H](O)[C@H](O)[C@H]1O` was tested. Which “percent cells in G2/M phase” value did it give?
Its value is 12.2%.

`C/C(=C\c1ccc(Cl)cc1)[N+](=O)[O-]` was tested. Which “percent cells in G2/M phase” value did it give?
The value was 2.17%.

How did the “percent cells in G2/M phase” value turn out when `CC(C)(C)c1cc(C=C(C#N)C#N)cc(C(C)(C)C)c1O` was run?
The value was 12.3%.

`CNC1CC2OC(C)(C1OC)n1c3ccccc3c3c4c(c5c6ccccc6n2c5c31)C(=O)NC4` (centres undefined) was tested. Which “percent cells in G2/M phase” value did it give?
Its value is 3.24%.
